Type in all cases: functional
Experiment [1] deals with Plasmodium falciparum. Put plainly: GSK_TCMDC: Inhibition of Plasmodium falciparum 3D7 in whole red blood cells, using parasite LDH activity as an index of growth. Test compounds present at 2uM.
Experiment [2] has as its system Plasmodium falciparum. Put plainly: GSK_TCMDC: Inhibition of Plasmodium falciparum Dd2 in whole red blood cells, using parasite LDH activity as an index of growth. Test compounds present at 2uM.
Experiment [3] relates to HepG2. Put plainly: GSK_TCMDC: Percent inhibition of human HepG2 cell line. Test compounds present at 10uM.

The structures appear in SMILES notation. “And” between values parts separate entries of the source, which are not always exact repeats. Identical values can stand only once.

As to `CN(C)c1cccc(NC(=O)NC2N=C(c3ccccc3)c3ccccc3N(CC(=O)N(C)c3ccccc3)C2=O)c1` (configuration not stated), the values for the Inhibition in experiment [1], in experiment [2] and in experiment [3] were 99%, 80% and 1%, respectively.
`C/C=C1\CN2CC[C@H]1C[C@H]2[C@H](O)c1ccnc2ccc(O)cc12`: the Inhibition in experiment [1] is recorded as 98%; in experiment [2], 0%; in experiment [3], 0%.
In the case of `O=C(/C=C/c1c(Cl)cccc1Cl)NC1CCC(CN2CCC(c3c[nH]c4ccccc34)CC2)CC1` (configuration not stated), the Inhibition in experiment [1] is 93% and 100%; in experiment [2] it was 21% and 42%; in experiment [3], 54% and 39%.
On to `O=C(c1cc(C(=O)NCc2ccc(Cl)cc2)c(=O)n(Cc2ccc(Cl)cc2)c1)c1cc(Cl)ccc1O`, for which the Inhibition worked out at 80% in experiment [1], 4% in experiment [2] and 6% in experiment [3].
Taken in the same sequence, the figures for `COc1cc(CC(C)NCC(O)c2cccc(C(F)(F)F)c2)ccc1OCc1ccccc1` (configuration not stated) were 93%, 71% and 2%.
On the same counts, the results for `CC(Cc1ccc(OCc2ccccc2)c(Cl)c1)NCC(O)c1cccc(C(F)(F)F)c1` (configuration not stated) are 97%, 95% and 0%.
In the case of `CS(=O)(=O)Nc1ccc2[nH]cc(C3CC4CCC(C3)N4CC3CCC(NC(=O)/C=C/c4ccc(Cl)c(Cl)c4)CC3)c2c1` (configuration not stated), the Inhibition in experiment [1] was 100%; in experiment [2], 50%; in experiment [3] it was 3%.
On the same counts, the results for `COc1ccc(N(c2nc(-c3cc(Cl)ccc3Cl)cs2)C2CCNCC2)cc1.O=C(O)C(F)(F)F` are 91%, 4% and 17%.
Taken in the same sequence, the figures for `CC[C@H]1CN2CC[C@@H]1C[C@H]2[C@H](O)c1cc(-c2ccc(F)cc2)nc2ccc(O)cc12.Cl` were 99%, 99% and 25%.
Consider `O=C(NC1CCC(CN2CCC(c3c[nH]c4ccccc34)CC2)CC1)c1csc(-c2cccc(Cl)c2Cl)n1` (configuration not stated), for which the Inhibition came out at 99% in experiment [1], 41% in experiment [2] and 34% in experiment [3].
On the same counts, the results for `Clc1ccc2nccc(N3CCC(CN4CCC(c5c[nH]c6ccccc56)CC4)CC3)c2c1.O=C(O)C(F)(F)F` are 100%, 81% and 46%.
On the same counts, the results for `O=C(NC1CCC(CN2CCC(c3c[nH]c4ccccc34)CC2)CC1)c1cc2cccc([N+](=O)[O-])c2[nH]1` (configuration not stated) are 100%, 100% and 36%.
Take `Cc1[nH]c2cc(F)ccc2c1C1=CCN(CCCCC2(C)C(=O)Nc3ccccc32)CC1` (configuration not stated): the Inhibition in experiment [1] is 93%; in experiment [2] it was 90%; in experiment [3] it was 13%.
As for `CN(C)c1cccc(CN2CC=C(c3c[nH]c4ccc(Cl)cc34)CC2)c1`, the Inhibition in experiment [1] is reported as 93%; in experiment [2], 87%; in experiment [3] it was 40%.
On the same counts, the results for `Cc1ccc(CC(C)NCC(O)c2cccc(Br)c2)cc1` (configuration not stated) are 99%, 97% and 7%.
Taken in the same sequence, the figures for `O=C(c1cc(C(=O)NCc2ccc(Cl)cc2)c(=O)n(Cc2ccc(Cl)cc2)c1)c1cc(F)ccc1O` were 93%, 2% and 7%.
Consider `O=C(/C=C/c1ccc(Cl)c(Cl)c1)N1CCC(CN2CCC(c3c[nH]c4cc5c(cc34)OCO5)CC2)CC1`, for which the Inhibition in experiment [1] worked out at 100%; in experiment [2] it was 75%; in experiment [3] it was 41%.
`CC(Cc1ccc(SCCSc2ccccc2)cc1)NCC(O)c1cccc(Cl)c1` (configuration not stated): the Inhibition stood at 98% in experiment [1], 96% in experiment [2] and 4% in experiment [3].
Taken in the same sequence, the figures for `Cc1[nH]c2cc(Cl)ccc2c1C1=CCN(CCCCC2(C)C(=O)Nc3c(F)cccc32)CC1` (configuration not stated) were 90%, 74% and 14%.
As to `CCc1ccc(CN2CCC(CN(C(=O)c3ccccc3)c3ccc(Cl)cc3)CC2)cc1`, the Inhibition in experiment [1] was 96%; in experiment [2], 95%; in experiment [3], 12%.
Taken in the same sequence, the figures for `CC[C@H]1CN2CC[C@H]1C[C@H]2[C@H](O)c1cc(/C=C/c2ccc(F)cc2)nc2ccc(OC)cc12.Cl` were 99%, 99% and 55%.
Taken in the same sequence, the figures for `CN1C(=O)OC[C@@H]1Cc1ccc2[nH]cc(C3=CCN(Cc4ccccc4)CC3)c2c1` were 86%, 66% and 4%.
As for `COCCNCc1cccc(-c2ccc(CN(C(=O)NC3CCCCC3)C3CCN(Cc4ccccc4)CC3)cc2)c1.O=C(O)C(F)(F)F`, the figures for the Inhibition in experiment [1], in experiment [2] and in experiment [3] were 100%, 31% and 32%, respectively.
On the same counts, the results for `Cl.N=c1c2c(n(Cc3ccc(Cl)cc3Cl)c3c1CCC3)CCCC2` are 94%, 73% and 0%.
With `CC(=O)N(Cc1ccccc1-c1cccc(CNCCc2ccccc2)c1)C1CCN(Cc2ccccc2)CC1.O=C(O)C(F)(F)F`, the Inhibition in experiment [1] was determined as 89%; in experiment [2], 30%; in experiment [3], 19%.
Taken in the same sequence, the figures for `CC[C@H]1CN2CC[C@@H]1C[C@H]2[C@H](O)c1cc(N2CCOCC2)nc2ccc(OC)cc12` were 99%, 99% and 10%.
On the same counts, the results for `CCCCCc1cc(O)c2c(c1)OC(C)(C)CC2C1=CCN(Cc2cnc3ccccc3c2)CC1.Cl.O` (configuration not stated) are 98%, 98% and 27%.
Regarding `S=C(Nc1ccccc1Cl)NC1CCC(CN2CCC(c3c[nH]c4ccccc34)CC2)CC1` (configuration not stated), the Inhibition is on record as 90% in experiment [1], 12% in experiment [2] and 31% in experiment [3].
With `CNCC(O)c1cc(Cl)c(Cl)cc1C.Cl` (configuration not stated), the values for the Inhibition in experiment [1], in experiment [2] and in experiment [3] were 98%, 88% and 0%, respectively.
On to `O=C(NC1CCN(CC2(c3ccc(Cl)cc3)CCC2)CC1)c1cc[nH]n1`, for which the Inhibition in experiment [1] was 96%; in experiment [2] it was 43%; in experiment [3] it was 0%.
On the same counts, the results for `CCC1CN2CCc3cc(OC)c(OC)cc3C2CC1CC1NCCc2c1[nH]c1ccc(O)cc21` (configuration not stated) are 99%, 100% and 45%.
Consider `CC(C)N(C)C(=O)n1cnc(S(=O)(=O)C2CC3CCC2C3)n1.Cl` (configuration not stated), for which the Inhibition amounted to 97% in experiment [1], 96% in experiment [2] and 26% in experiment [3].
Taken in the same sequence, the figures for `COc1cc(C=CC(=O)N2CCC(CN3CCC(c4c[nH]c5ccccc45)CC3)CC2)ccc1O` were 82%, 25% and 11%.
Taken in the same sequence, the figures for `CC(C)/C(=C(/F)CN1C(=O)C(NC(=O)c2cc3ccccc3[nH]2)C(=O)N(c2ccccc2)c2ccccc21)c1ccccc1` (configuration not stated) were 98%, 82% and 7%.
In the case of `Cn1nc(-c2ccc(S(=O)(=O)N3CCC(CN4CCC(c5c[nH]c6ccccc56)CC4)CC3)s2)cc1C(F)(F)F`, the Inhibition in experiment [1] was 93%; in experiment [2], 48%; in experiment [3], 16%.
Taken in the same sequence, the figures for `O=C(/C=C/c1ccc(Cl)c(Cl)c1)NC1CCC(CN2CCC(c3c[nH]c4cc(O)ccc34)CC2)CC1` (configuration not stated) were 100%, 98% and 18%.
`Cc1[nH]c2ccc(O)cc2c1C1CCN(CC2CCC(NC(=O)/C=C/c3c(Cl)cccc3Cl)CC2)CC1` (configuration not stated): the Inhibition in experiment [1] was 100%; in experiment [2], 93%; in experiment [3] it was 25%.
On the same counts, the results for `CC(=O)Nc1ccc(CN2CCC(N(C)c3cc(NC(=O)c4cccs4)ccn3)CC2)cc1.O=C(O)C(F)(F)F` are 100%, 43% and 0%.
For the compound `CC[C@H]1CN2CC[C@H]1C[C@H]2[C@H](O)c1cc(-c2ccc(OC(F)(F)F)cc2)nc2ccc(OC)cc12.Cl`, the figures for the Inhibition in experiment [1], in experiment [2] and in experiment [3] were 98%, 99% and 24%, respectively.
Take `CC(C)CCNC(=O)c1cc(C(=O)c2cc(F)ccc2O)cn(CCC(C)C)c1=O`: the Inhibition came to 100% in experiment [1], 45% in experiment [2] and 14% in experiment [3].
Regarding `COc1ccc(C=CC(=O)N2CCC(CN3CCC(c4c[nH]c5ccccc45)CC3)CC2)cc1OC`, the Inhibition in experiment [1] is reported as 94%; in experiment [2], 4%; in experiment [3], 20%.
For `CCCCCCCn1c(=O)c(C(=O)Nc2c(C)cccc2C)c(O)c2ccccc21`, the figures for the Inhibition in experiment [1], in experiment [2] and in experiment [3] were 90%, 42% and 6%, respectively.
As to `COc1ccc(O)c(CN2CCN(c3cc(C)ccc3C)CC2)c1`, the Inhibition amounted to 90% in experiment [1], 86% in experiment [2] and 7% in experiment [3].
Turning to `CCN(Cc1ccccc1)CC(O)c1ccc(Cl)c(Cl)c1.Cl` (configuration not stated), the values for the Inhibition in experiment [1], in experiment [2] and in experiment [3] were 96%, 71% and 2%, respectively.
On the same counts, the results for `O=c1n[n+](C2CCCCC2)[n-]o1` are 91%, 82% and 0%.
Take `O=C(NC1CCN(CC2(c3ccc(Cl)cc3)CCC2)CC1)c1cscn1`: the results for the Inhibition in experiment [1], in experiment [2] and in experiment [3] were 98%, 95% and 0%, respectively.
In the case of `CC[C@H]1CN2CC[C@@H]1C[C@H]2[C@H](O)c1cc(-c2ccc(Cl)c(Cl)c2)nc2ccc(O)cc12`, the Inhibition came out at 98% in experiment [1], 99% in experiment [2] and 0% in experiment [3].
Taken in the same sequence, the figures for `CC(=O)C1(c2ccccc2)CCN(CCC2(c3ccc(Cl)c(Cl)c3)CN(C(=O)c3cccc(Cl)c3)CCO2)CC1` (configuration not stated) were 90%, 61% and 37%.
On the same counts, the results for `Cc1ccc(CC(C)NCC(O)c2cccc(C#N)c2)cc1` (configuration not stated) are 94%, 86% and 2%.
On the same counts, the results for `Br.CC[C@H]1CN2CC[C@H]1C[C@H]2[C@H](O)c1ccnc2ccc(OC)cc12` are 100%, 62% and 0%.
For `C=C[C@H]1CN2CC[C@H]1C[C@H]2[C@H](O)c1cc(-c2ccc(Cl)cc2)nc2ccc(OC)cc12.Cl`, the Inhibition in experiment [1] is reported as 99%; in experiment [2], 98%; in experiment [3] it was 38%.
Consider `O=C(NC1CCC(CN2CCC(c3c[nH]c4ccccc34)CC2)CC1)c1cc(-c2ccccc2Cl)oc1C(F)(F)F` (configuration not stated), for which the Inhibition in experiment [1] turned out to be 99%; in experiment [2] it was 7%; in experiment [3] it was 24%.
On the same counts, the results for `COc1ccc2nc(-c3ccc(F)cc3)cc([C@@H](O)[C@@H]3C[C@@H]4CCN3CC4C=NO)c2c1` (some centres not stated) are 100%, 94% and 14%.
Take `CCOC(C(=O)OCC1CCCN1C(C)C)(c1ccccc1)c1ccccc1` (configuration not stated): the Inhibition in experiment [1] came out at 98%; in experiment [2], 2%; in experiment [3], 0%.
Consider `O=C(/C=C/c1ccc(Cl)c(Cl)c1)NC1CCC(N2CCC(c3c[nH]c4ccc(O)cc34)CC2)CC1` (configuration not stated), for which the Inhibition in experiment [1] amounted to 97%; in experiment [2], 16%; in experiment [3], 10%.
On the same counts, the results for `COCC(=O)N(Cc1ccccc1-c1ccc(CNCCc2ccccc2)cc1)C1CCN(Cc2ccccc2)CC1.O=C(O)C(F)(F)F` are 94%, 86% and 39%.
On the same counts, the results for `Oc1ccc(CN2CCN(CCOC(c3ccc(F)cc3)c3ccc(F)cc3)CC2)cc1Cl` are 96%, 87% and 19%.
Consider `CC[C@H]1CN2CC[C@H]1C[C@H]2[C@H](O)c1cc(N2CCCC2)nc2ccc(OC)cc12`, for which the Inhibition is recorded as 98% in experiment [1], 100% in experiment [2] and 0% in experiment [3].
Taken in the same sequence, the figures for `COc1cc(NCCCNC(=O)c2cn(Cc3ccccc3)c3ccccc23)nc2ccccc12` were 100%, 66% and 13%.

Source of the values: ChEMBL document CHEMBL1157539, “Thousands of chemical starting points for antimalarial lead identification” (Nature, 2010).
